The list is not random: actives were taken first. Their share in the collection is about 17%.
DT40 TDP1 no CPT = qHTS for Inhibitors of human tyrosyl-DNA phosphodiesterase 1 (TDP1): qHTS in cells in absence of CPT; 15% of 420,000 active; DT40 Tdp1-/- hTDP1 cells, no CPT, ATP luminescence, 48 h; Potency, µM (titrated, usually from 46.2 µM), inactives show at the top dose activity change, negative = growth inhibition, usual class: inhibitors; note: % is set by controls: 0 for no effect and ±100 for the full control effect; nearly all actives have a fitted effect of over 55% in size
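Chicken DT40 Tdp1-/- cells stably complemented with human TDP1 were seeded at 400 cells/well with DMSO in place of 20 nM camptothecin. After compound pinning, cells grew at least 48 hr at 37 °C; viability read by CellTiter-Glo luminescence.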
ATXN2 expr inh = reduces ATXN2 reporter expression in HEK-293 cells | HEK-293 ATXN2-luciferase reporter, luminescence, 24 h | Potency, µM (series often up to 57 µM), inactives show at the highest dose activity change, negative = inhibition, actives largely listed as inhibitors | 0.72% of 360,000 active | AID 1745845; note: % is set by controls: 0 for no effect and ±100 for the full control effect; nearly all actives have a fitted effect of over 55% in size
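qHTS (up to 57 uM final) was run with 24 h compound exposure of reporter cells at 37 °C. Each well was multiplexed: SteadyGlo luminescence measured ATXN2-luciferase expression after a fluorogenic Gly-Phe-AFC viability readout (25 uM final).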
DT40 TDP1 CPT = DT40-hTDP1 cell growth loss with CPT | chicken DT40 Tdp1-/-;hTDP1 cells + 20 nM CPT, ATP luminescence, 48 h | Potency, µM (doses to about 46.2 µM), for the others: at the top dose activity change, negative = growth inhibition, usual class: inhibitors | 12% of 420,000 active; note: % is set by controls: 0 for no effect and ±100 for the full control effect; nearly all actives have a fitted effect of over 55% in size
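Cell growth measured by CellTiter-Glo luminescence after a minimum 48 h, 37 C compound exposure with 20 nM CPT in Tdp1-knockout DT40 cells stably expressing hTDP1, seeded 400/well; qHTS titration format.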
HepG2 viability = kills HepG2 cells in TGF-b inhibitor counter-screen; HepG2 CAGA-GFP viability, ATP luminescence, 18 h; Potency, µM (doses to about 46.1 µM), for inactives: top-dose activity change, negative = cytotoxicity, hits mostly cytotoxic; 0.76% of 410,000 active; AID 588856
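HepG2 CAGA-GFP cells (1000/well, DMEM with 1% FBS) received compound, then TGF-beta at 500 pg/mL final, and were incubated 18 hours at 37 degrees C. Viability was read by CellTiter-Glo luminescence. Media-only wells were set as complete cell-killing and DMSO as no toxicity.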
TGFb SMAD3 inh = TGF-b pathway inhibition; HepG2 CAGA-GFP TGF-b/SMAD3 reporter, GFP fluorescence, 18 h; TGF-beta stimulated, 500 pg/mL final; Potency, µM (highest dose often 46.1 µM), for the others: at the top dose activity, negative = inhibition, hits mostly inhibitors; 1.2% of 410,000 active; note: % is set by controls: 0 for no effect and ±100 for the full control effect; nearly all actives have a fitted effect of over 65% in size
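Inhibition of TGF-beta-driven CAGA-GFP reporter expression in HEPG2 cells is measured by cellular GFP fluorescence after 18 h stimulation with 500 pg/mL recombinant TGF-beta in 1% FBS medium at 37 degrees C.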
ATXN viability = viability counter-screen for ATXN expression inhibitors | S2 cells (HEK-293 line with an ATXN2-luciferase reporter) viability, CellTiter-Fluor protease fluorescence, 24 h | Potency, µM (highest dose often 56.7 µM), hits mostly cytotoxic | 0.49% of 400,000 active; note: nearly all actives have a fitted effect of over 40% in size
* marks the source's active call; other numbers are inactive results; [ ] = another dose, or the depositor's remark. Calls come from the whole dose curve; as a rule, active = well fitted curve in the direction sought with a large enough effect; inconclusive = small, poorly fitted or top-dose-only effect, or another doubt; inactive = no such curve, though single readings can be large; an effect the other way counts as inactive or inconclusive. Potency is the fitted concentration of half-maximal effect.

`Cc1ccc(Cn2nc(C)c(NC(=O)c3cc(-c4ccc5c(c4)OCO5)on3)c2C)cc1` gave DT40 TDP1 no CPT inconclusive, ATXN2 expr inh inconclusive, DT40 TDP1 CPT 16.4µM*, HepG2 viability 11.2µM*, TGFb SMAD3 inh -21.2% and ATXN viability inconclusive.
N/C(=N\c1nc2ccccc2o1)NC(=O)c1ccc(Cl)cc1 was read as DT40 TDP1 no CPT -5.2%, ATXN2 expr inh 10.4%, DT40 TDP1 CPT inconclusive, HepG2 viability 0.7%, TGFb SMAD3 inh 5.7% and ATXN viability inactive.
COc1ccc(Cl)cc1NC(=O)COC(=O)c1c(-c2ccccc2)noc1C was read as DT40 TDP1 no CPT inconclusive, DT40 TDP1 CPT inconclusive, HepG2 viability -14.3%, TGFb SMAD3 inh -21.7% and ATXN viability inactive.
CCC(C)N(C(=O)COC(=O)c1ccc(=O)n(Cc2ccccc2)n1)C1CCS(=O)(=O)C1 (stereo not given) was read as DT40 TDP1 no CPT 1.2%, ATXN2 expr inh -2.3%, DT40 TDP1 CPT 0.1%, HepG2 viability -20.0%, TGFb SMAD3 inh -18.4% and ATXN viability inactive.
`Cc1cc(C(=O)N2CCCC(N3CCN(c4cccc(C(F)(F)F)c4)CC3)C2)c(C)o1` (stereo not given) gave DT40 TDP1 no CPT 11.6µM*, ATXN2 expr inh -25.4%, DT40 TDP1 CPT 16.4µM*, HepG2 viability -24.0%, TGFb SMAD3 inh inconclusive and ATXN viability inactive.
Screening O=C(NC1CCCCC1)c1noc2c1CCCCC2 returned DT40 TDP1 no CPT inconclusive, ATXN2 expr inh 26.6%, DT40 TDP1 CPT -19.5%, HepG2 viability -20.4%, TGFb SMAD3 inh 5.1% and ATXN viability inactive.
`COc1ccc(-n2c(-c3ccc(Br)cc3)c[n+]3c2SC(C)C3)cc1` (stereo not given) gave DT40 TDP1 no CPT 1.16µM*, ATXN2 expr inh -26.6%, DT40 TDP1 CPT 1.64µM*, HepG2 viability -5.2%, TGFb SMAD3 inh -18.4% and ATXN viability inactive.
`O=C1CC(N2CCCCCC2)C(=O)N1c1ccc2c(c1)OCO2` (stereo not given) gave DT40 TDP1 no CPT 6.31µM*, ATXN2 expr inh 1.8%, DT40 TDP1 CPT 3.66µM*, HepG2 viability 7.2%, TGFb SMAD3 inh 1.2% and ATXN viability inactive.
Screening COc1ccccc1NS(=O)(=O)c1cccc(C(=O)NCC(c2cccs2)N2CCOCC2)c1 (stereo not given) returned DT40 TDP1 no CPT inconclusive, ATXN2 expr inh -0.2%, DT40 TDP1 CPT -5.4%, HepG2 viability -6.4%, TGFb SMAD3 inh -16.5% and ATXN viability inactive.
Screening O=C(c1cn(-c2ccccc2)nc1-c1cccc(Br)c1)N1CCOCC1 returned DT40 TDP1 no CPT inconclusive, ATXN2 expr inh -7.7%[11.3 µM], DT40 TDP1 CPT -21.3%, HepG2 viability 1.5%, TGFb SMAD3 inh 13.1% and ATXN viability inactive.
O=C(CN1C(=O)CC(c2ccccc2)Sc2ccccc21)Nc1cccc(Cl)c1 (stereo not given) was read as ATXN2 expr inh 1.3%, HepG2 viability 11.4%, TGFb SMAD3 inh 9.2% and ATXN viability inactive.
For CCC(=NCc1ccc(Cl)c(Cl)c1)c1nc(-c2ccco2)oc1O the results were DT40 TDP1 no CPT inconclusive, ATXN2 expr inh -9.5%, DT40 TDP1 CPT inconclusive, HepG2 viability 14.6%, TGFb SMAD3 inh 0.0% and ATXN viability inactive.
For CCOC(=O)c1c(NC(=O)CSc2nnc(-c3ccccc3)o2)sc(C(C)=O)c1C the results were DT40 TDP1 no CPT 23.1µM*, ATXN2 expr inh -18.6%, DT40 TDP1 CPT 16.4µM*, HepG2 viability -1.3%, TGFb SMAD3 inh 0.0% and ATXN viability inactive.
COc1ccc(CNC(=O)/C=C/c2ccc(S(=O)(=O)N3CCOCC3)cc2)cc1 was read as DT40 TDP1 no CPT inconclusive, ATXN2 expr inh -24.6%, DT40 TDP1 CPT -15.5%, HepG2 viability -0.3%, TGFb SMAD3 inh 1.3% and ATXN viability inactive.
Screening CC(C)(C)OC(=O)n1cccc1/C=C1\c2ccccc2C(=O)N1c1ccccc1 returned DT40 TDP1 no CPT inconclusive, ATXN2 expr inh -4.8%, DT40 TDP1 CPT 20.6µM*, HepG2 viability -8.2%, TGFb SMAD3 inh -16.5% and ATXN viability inconclusive.
C#CCOCCOCCOCCNc1nc(N2CCN(C(=O)CCCCCCCCCCNC(=O)[C@@H]([C@H](C)O)n3cc(C)nn3)CC2)nc(N2CCN(C(=O)CCCCCCCCCCNC(=O)[C@@H]([C@H](C)O)n3cc(C)nn3)CC2)n1 was read as DT40 TDP1 no CPT 23.1µM*, ATXN2 expr inh -13.8%, DT40 TDP1 CPT inconclusive, HepG2 viability -3.4%, TGFb SMAD3 inh -9.5% and ATXN viability inactive.
For CCc1ccc(NC(=O)c2ccc3nc(C(C)C)oc3c2)cc1 the results were DT40 TDP1 no CPT 18.4µM*, DT40 TDP1 CPT inconclusive, HepG2 viability -6.1% and TGFb SMAD3 inh inconclusive.
Screening Oc1ccc(N2CCN(c3ncnc4sc5c(c34)CCC5)CC2)cc1 returned DT40 TDP1 no CPT 13µM*, ATXN2 expr inh -19.2%, DT40 TDP1 CPT 23.1µM*, HepG2 viability -38.4%, TGFb SMAD3 inh 4.4% and ATXN viability inactive.
COc1ccc(-c2cn3c(n2)sc2cc(C(=O)NCCCN4CCN(C)CC4)ccc23)cc1 was read as DT40 TDP1 no CPT 1.3µM*, DT40 TDP1 CPT 1.16µM*, HepG2 viability -14.8% and TGFb SMAD3 inh 17.9%.
COc1ccc2c(c1)C(=O)N1[C@H]3c4cc(C)ccc4OC[C@@H]3[C@H](c3ccccc3)[C@]1(C)C(=O)N2 was read as DT40 TDP1 no CPT 10.3µM*, ATXN2 expr inh inconclusive, DT40 TDP1 CPT 7.31µM*, HepG2 viability -6.8%, TGFb SMAD3 inh -3.0% and ATXN viability inactive.
Screening O=C(O)c1cc(O)ccc1NC(=O)c1cccc2ccccc12 returned DT40 TDP1 no CPT -18.6%, ATXN2 expr inh 9.8%, DT40 TDP1 CPT -6.2%, HepG2 viability -11.2%, TGFb SMAD3 inh -17.1% and ATXN viability inactive.
Screening CCOc1ccc(NC(=O)COC(=O)C23CC4CC(CC(C4)C2)C3)c([N+](=O)[O-])c1 returned DT40 TDP1 no CPT inconclusive, ATXN2 expr inh 3.6%, DT40 TDP1 CPT 18.4µM*, HepG2 viability 0.6%, TGFb SMAD3 inh -15.0% and ATXN viability inactive.
COc1ccc(-c2nc3ccc(Br)cn3c2Cc2ccccc2C(F)(F)F)cc1OC was read as DT40 TDP1 no CPT inconclusive, ATXN2 expr inh 0.0%, DT40 TDP1 CPT inconclusive, HepG2 viability -104.8%, TGFb SMAD3 inh inconclusive and ATXN viability inconclusive.
Screening O=C(O)CCCN1C(=O)/C(=C\c2ccccc2OCc2ccccc2)SC1=S returned DT40 TDP1 no CPT 1.9%, ATXN2 expr inh -7.7%, DT40 TDP1 CPT 1.8%, HepG2 viability -10.6%, TGFb SMAD3 inh 10.1% and ATXN viability inactive.
`O=C(CCN=C1NS(=O)(=O)c2ccccc21)OCC(=O)c1ccccc1Cl` gave DT40 TDP1 no CPT -21.6%, ATXN2 expr inh 10.0%, DT40 TDP1 CPT -26.1%, HepG2 viability 1.2%, TGFb SMAD3 inh -4.9% and ATXN viability inactive.
`CN1CCN(c2ncc3nc(-c4ccc(Cl)cc4)c(=O)n(CCC#N)c3n2)CC1` gave DT40 TDP1 no CPT 16.4µM* and DT40 TDP1 CPT inconclusive.

Screening results deposited in PubChem by National Center for Advancing Translational Sciences (NCATS).
